# Assay results taken from PubChem BioAssay AID1733 (National Center for Advancing Translational Sciences (NCATS), 2009).
# Where “and” joins values, the source holds several entries; their conditions need not be identical. Equal entries are not always repeated. Records with an inconclusive call do not appear. Values without a mark were called inactive. Calls of active or inactive are those of the source. Calls follow the shape of the dose curve; as a rule, active = well fitted inhibition curve with a large enough effect; inconclusive = small, poorly fitted or top-dose-only effect; inactive = flat fitted curve, though single readings scatter.
# Biological target: Luciferin 4-monooxygenase (Photinus pyralis) (UniProt P08659)
# Sequence (P08659 whole entry, looked up, canonical isoform): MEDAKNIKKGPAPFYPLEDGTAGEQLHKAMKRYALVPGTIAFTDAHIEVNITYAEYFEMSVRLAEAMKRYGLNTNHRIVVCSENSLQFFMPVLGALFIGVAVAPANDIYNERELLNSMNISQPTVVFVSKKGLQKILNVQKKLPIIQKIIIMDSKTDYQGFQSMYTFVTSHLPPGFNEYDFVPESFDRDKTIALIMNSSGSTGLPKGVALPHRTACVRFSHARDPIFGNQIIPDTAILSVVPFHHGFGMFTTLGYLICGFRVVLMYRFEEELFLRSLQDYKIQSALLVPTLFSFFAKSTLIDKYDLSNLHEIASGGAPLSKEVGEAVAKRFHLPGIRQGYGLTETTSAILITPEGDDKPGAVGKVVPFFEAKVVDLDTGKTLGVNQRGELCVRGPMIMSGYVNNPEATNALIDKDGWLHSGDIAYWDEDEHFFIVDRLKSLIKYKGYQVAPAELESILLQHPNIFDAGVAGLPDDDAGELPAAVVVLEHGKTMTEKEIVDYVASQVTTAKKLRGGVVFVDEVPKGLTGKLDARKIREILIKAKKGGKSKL
# Experiment: Counterscreen Assay for Enhancers of SMN2 Splice Variant Expression: Interaction with Luciferase Reporter
# Conditions: purified firefly luciferase, luminescence, 5 min; series mostly up to 40.3 µM; activity change, negative = inhibition: at the top concentration
# Source text: NIH Chemical Genomics Center [NCGC] NIH Molecular Libraries Probe Production centers Network [MLPCN] MLPCN Grant: R03 MH084179-01 Assay Submitter (PI): Elliot Androphy NCGC Assay Overview: Spinal muscular atrophy (SMA) is caused by insufficient levels of the survival motor neuron protein SMN. The SMN locus on chromosome 5q13 contains two inverted copies of SMN called SMN1 and SMN2 which are 99% identical at the amino acid level. SMN1 is a fully functional protein and SMN2 skips exon 7 90% of the time. Skipping of exon 7 produces non-functional protein product. 10% of the SMN2 protein includes exon 7 and is fully functional. In the SMA disease state, mutations in the SMN1 locus are the cause of the disease state. Because only 10% of SMN2 is of the fully functional form, it is not sufficient to overcome the deficiency produced by the loss of the SMN1 product. A therapy that either increases the amount of SMN2 product made increases the inclusion of exon 7 has been proposed for the treatment of SMA. We have designed an assay to identify small molecules that can increase the amount of functional SMN2 product by appending a luciferase reporter gene after the native SMN2 gene, such that inclusion of exon 7 in the expressed product places the luciferase sequence in frame, thus generating functional luciferase enzyme. One potential source of false positives in the primary screening assay is stabilization of the reporter luciferase via direct binding. This assay attempts to identify such compounds by screening directly for luciferase activity in the absence of the cellular system.
# NCGC Assay Protocol Summary: The primary screen utilizes a luciferase reporter gene assay, combining the promoter and splicing based cassettes in tandem with the major portion of the native SMN1 cDNA, and then transfected into HEK293 cells. Compounds that modulate luciferase signal presumably modulate expression of […]. In this assay, we utilize purified firefly luciferase in lieu of a cellular reporter to identify compounds interacting directly with luciferase in the primary screen. Sequence, Parameter, Value, Description (1) Reagent, 2.5 uL, Enzyme in buffer (note A) (2) Compound, 23 nL, From stock solutions (3) Time, 5 minutes, Room temp (4) Reagent#2.5 ul, Luciferase detection reagent (note B) (5) Detector, 1 sec integrate, Luminescent read on Viewlux (note C) Sigma enzyme (1 mg) considered to be MW 61,000 diluted in 357 ul assay buffer to 50 uM stock. A - Enzyme and buffer consists of 50 mM Tris-acetate pH 7.6, 10 mM Mg acetate 0.05% BSA, 0.01% Tween and 5 nM firefly luciferase B - Detection reagent = britelite plus diluted 1:10 in PBS C - Viewlux settings were 1 second integration medium sensitivity Keywords: Spinal muscular atrophy, SMA, SMN2, high throughput screening, MLSMR, MLPCN, NIH Roadmap, qHTS and NCGC
SMILES,Potency,"activity change, negative = inhibition"
FC(F)(F)c1cccc(Oc2nc(-c3ccccc3)nnc2C(F)(F)F)c1,8.91 µM (active),
Clc1ccc(-c2nnc(-c3ccccc3)nc2-c2c[nH]c3ccccc23)cc1,,3.46%
CCOC(=O)c1c(-c2cccc(C)c2)csc1NC(=O)c1c(-c2ccccc2)noc1C,,-9.91% [at 48.7 pM]
OCCCNc1nc(-c2ccc(Br)cc2)nnc1-c1ccc(Cl)cc1,,-2.32%
NC(=O)N1c2ccccc2C=Cc2ccccc21,,-4.41% [at 51 µM]
NC(=O)C1(N2CCCCC2)CCN(c2nc(-c3ccc(Br)cc3)cs2)CC1,,-6.31%
COc1ccc(CNC(=O)c2ccc(C(C)C)cc2)cc1,,39.8% [at 48.7 pM]
Cc1ccc(-c2nnc(-c3ccccc3)c(-c3ccccc3)n2)cc1,,-16.9%
O=C1CCC(C(=O)Nc2cccc3ccccc23)N1 (stereo not given),,7.8% [at 48.7 pM]
O=C(Nc1cccnc1)/C(N=Nc1c(Cl)cccc1Cl)=C(\O)c1ccccc1,,-9.05% [at 48.7 pM]
FC(F)(F)c1nnc(-c2ccccc2)nc1Oc1ccccc1,11.2 µM (active),
Cc1ccc(-c2csc(NC(=O)C3CCN(S(=O)(=O)c4cccs4)CC3)n2)cc1,8.91 µM (active),
COCCCN1C(=O)C(=O)/C(=C(/O)c2ccc3c(c2)CC(C)O3)C1c1cccnc1 (stereo not given),,4.07% [at 48.7 pM]
COc1ccc(-c2csc(N3CCC(C(N)=O)(N4CCCCC4)CC3)n2)cc1,,-7.05%
CCOc1c(Cl)cc(C(=O)Nc2ccccc2C(=O)O)cc1Cl,3.98 µM (active),
Nc1ccccc1-c1nnn(CC(=O)N2CCCc3ccccc32)n1,,2.12% [at 48.7 pM]
COc1ccc(OC)c(-c2csc(N3CCC(c4ccccc4)CC3)n2)c1,,3.27%
COc1cccc(NC(=O)CSc2nc3ccccc3nc2N2CCOCC2)c1,,5.12% [at 51 µM]
Fc1ccc(Oc2nc(-c3ccccc3)nnc2C(F)(F)F)cc1,11.2 µM (active),
CCCCOC(C)n1cc(F)c(=O)[nH]c1=O (stereo not given),,16.9%

SMILES,Potency,"activity change, negative = inhibition"
OC[C@H]1O[C@@H](n2cnc3c(Nc4ccccc4)ncnc32)[C@H](O)[C@H]1O,,-1.32% [at 51 µM]
CCC(=O)n1nc(NCc2ccccc2OC)nc1NCc1ccccc1OC,,-6.75% [at 48.7 pM]
FC(F)(F)c1cccc(-c2nnc(-c3ccccc3)c(N3CCOCC3)n2)c1,,1.02%
CCC1=Nc2ccccc2-c2nnc(SC)nc2O1,,2.58%
O=S(=O)(NC1CCCc2ccccc21)c1cnc[nH]1 (stereo not given),,3.43% [at 48.7 pM]
COC(=O)C1=C(C)NC(=O)/C1=C\c1cc(C)n(-c2ccccc2F)c1C,,8.15% [at 48.7 pM]
NC(=O)C1(N2CCCCC2)CCN(c2nc(-c3ccccc3)cs2)CC1,,-5.31%
Cc1oncc1C(=O)Nc1ccc(C(F)(F)F)cc1,0.891 µM (active),
CCOc1ccc2nc(N3CCC(C(=O)N4CCN(c5ccccn5)CC4)CC3)sc2c1,,-20.4%
O=[N+]([O-])c1ccc(-c2nnc(-c3ccccc3)c(NCCCO)n2)cc1,11.2 µM (active),
O=c1[nH]c(=O)n(C2CCCO2)cc1Br (stereo not given),,0.483%
Cc1ccc(C2c3c(oc4ccccc4c3=O)C(=O)N2CCCN2CCOCC2)o1 (stereo not given),12.6 µM (active),
Cc1ccc(C(=O)Cn2c3c(sc2=N)CCCC3)cc1,126 nM (active) and 100 nM (active),
Nn1c(SCC(=O)NCCC2=CCCCC2)nnc1C1CCCCC1,,2.17% [at 48.7 pM]
O=C(NCc1cccs1)C(=O)NCC1OCCCN1S(=O)(=O)c1ccccc1 (stereo not given),,14.3% [at 48.7 pM]
CCCSc1nnc2c(n1)OC(c1sccc1C)Nc1ccccc1-2 (stereo not given),14.1 µM (active),
Cc1ccc(-c2nnc(-c3ccccc3)c(N3CCOCC3)n2)cc1,,-6.15%
O=C(Cc1c(F)cccc1Cl)N1CCN(C(=O)c2ccco2)CC1,,-0.165% [at 48.7 pM]
COC(=O)C1=C(CN2CCc3ccccc32)NC(=O)NC1c1cc(C)ccc1C (stereo not given),,18.7% [at 48.7 pM]
C#CCn1c(S(=O)(=O)Cc2ccccc2Cl)nc(-c2ccccc2)c1-c1ccccc1,,12% [at 48.7 pM]
